Assay results taken from PubChem BioAssay AID1159580 (chemical genetic matrix, 2015).
Where “and” joins values, the source holds several entries; their conditions need not be identical. Identical values can stand only once. Out of some 5,500 compounds screened, about 2,000 (36%) were called active. Inconclusive results (about 18%) are left out. Cut-off read from the data, not from the text of the source: active = normalized growth mostly below about 0.91 (no sharp cut-off); inconclusive = no clear call, values can overlap the other calls; inactive = mostly above about 0.92. This is one part of the list.

Assay: chemical genetic growth profiling, strain panel (AID 1159580);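 note: tested at 20 µM; growth read once vehicle control cultures reached saturation at 30 °C; 1 = growth at the plate median or of vehicle wells; lower values mean less growth of the strain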
Conditions: S. cerevisiae deletion strains, growth OD

Measured: normalized growth

O=C(O[C@@H]1Cc2c(O)cc(O)cc2O[C@@H]1c1ccc(O)c(O)c1)c1cc(O)c(O)c(O)c1
inactive: locus YAL021C, strain ccr4, hits give low values 0.925 | locus YAL026C, strain drs2, hits give low values 0.923 | locus YAL030W, strain snc1, hits give low values 1.01 | locus YBL061C, strain skt5, hits give low values 0.955 | locus YBR009C, strain hhf1, hits give low values 0.973 | locus YBR021W, strain FUR4, hits give low values 0.999 | locus YBR171W, strain sec66, hits give low values 1.04 | locus YBR229C, strain ROT2, hits give low values 0.987 | locus YBR279W, strain paf1, hits give low values 0.986 | locus YCL011C, strain gbp2, hits give low values 0.961 | locus YCL016C, strain dcc1, hits give low values 0.966 | locus YCL029C, strain bik1, hits give low values 0.975 | locus YCL061C, strain MRC1, hits give low values 0.986 | locus YCL069W, strain vba3, hits give low values 1 | locus YCR088W, strain abp1, hits give low values 1.03 | locus YDL005C, strain med2, hits give low values 1.04 | locus YDL040C, strain nat1, hits give low values 1.03 | locus YDL074C, strain BRE1, hits give low values 0.854 | locus YDL101C, strain DUN1, hits give low values 0.939 | locus YDL185W, strain tfp1, hits give low values 1.01 | locus YDL192W, strain arf1, hits give low values 0.993 | locus YDR001C, strain nth1, hits give low values 1.02 | locus YDR101C, strain arx1, hits give low values 1.01 | locus YDR137W, strain rgp1, hits give low values 0.975 | locus YDR150W, strain NUM1, hits give low values 0.961 | locus YDR159W, strain sac3, hits give low values 1.12 | locus YDR195W, strain ref2 1.1 | locus YDR297W, strain sur2, hits give low values 0.966 | locus YDR318W, strain mcm21, hits give low values 1.02 | locus YDR334W, strain swr1, hits give low values 0.935 | locus YDR335W, strain msn5, hits give low values 0.981 | locus YDR388W, hits give low values 1.01 | locus YDR392W, strain spt3, hits give low values 1.01 | locus YDR502C, strain sam2, hits give low values 1.02 | locus YEL003W, strain gim4, hits give low values 0.981 | locus YEL037C, strain rad23, hits give low values 0.984 | locus YEL061C, strain CIN8 (second series), hits give low values 1.03 | locus YEL061C, strain CIN8, hits give low values 0.947 | locus YER016W, strain bim1, hits give low values 1.03 | locus YER110C, hits give low values 1.03 | locus YER111C, strain swi4, hits give low values 0.986 | locus YER155C, strain BEM2 (second series), hits give low values 1.01 | locus YER155C, strain BEM2, hits give low values 1.04 | locus YER167W, strain BCK2, hits give low values 0.995 | locus YFR010W, strain ubp6, hits give low values 0.961 | locus YGL078C, strain dbp3, hits give low values 1.03 | locus YGL086W, strain mad1, hits give low values 0.954 | locus YGL167C, strain pmr1, hits give low values 1.02 | locus YGL227W, strain vid30, hits give low values 1.05 | locus YGL240W, strain doc1, hits give low values 1.04 | locus YGL248W, strain PDE1, hits give low values 0.941 | locus YGL253W, strain hxk2, hits give low values 0.979 | locus YGR135W, strain pre9, hits give low values 1.02 | locus YGR252W, strain gcn5, hits give low values 1.01 | locus YHR013C, strain ard1, hits give low values 0.852 | locus YHR030C, strain SLT2, hits give low values 0.965 and 0.994 | locus YHR079C, strain IRE1 (second series), hits give low values 1.02 | locus YHR079C, strain IRE1, hits give low values 0.996 | locus YHR094C, strain hxt1, hits give low values 1.03 | locus YHR129C, strain ARP1, hits give low values 0.931 | locus YHR200W, strain rpn10, hits give low values 1 | locus YIL125W, strain kgd1, hits give low values 1 | locus YIR030C, strain dcg1, hits give low values 1.04 | locus YJL092W, strain hpr5, hits give low values 1.04 | locus YJL095W, strain BCK1 (second series), hits give low values 0.997 | locus YJL095W, strain BCK1, hits give low values 0.898 and 0.984 | locus YJL115W, strain asf1, hits give low values 1.03 | locus YJL129C, strain trk1, hits give low values 1.06 | locus YJL134W, strain LCB3, hits give low values 0.98 | locus YJL154C, strain vps35, hits give low values 1.03 | locus YJL164C, strain tpk1, hits give low values 0.966 | locus YJL166W, strain qcr8, hits give low values 0.922 | locus YJL168C, strain set2, hits give low values 1.03 | locus YJL187C, strain SWE1, hits give low values 0.988
active: locus YBR023C, strain chs3, hits give low values 0.86 | locus YBR231C, strain swc5, hits give low values 0.817 | locus YDL035C, strain GPR1, hits give low values 0.853 | locus YDR069C, strain doa4, hits give low values 0.833 | locus YDR162C, strain NBP2, hits give low values 0.771 | locus YER015W, strain faa2, hits give low values 0.808 | locus YGL173C, strain kem1, hits give low values 0.848 | locus YHR027C, strain rpn1, hits give low values 0.699 | locus YHR142W, strain chs7, hits give low values 0.851 | locus YIL066C, strain RNR3, hits give low values 0.793 | locus YIL073C, strain SPO22, hits give low values 0.665 | locus YJL187C, strain SWE1 (second series), hits give low values 0.854
